# Test results as given in publication PMC7826789 (International Journal of Molecular Sciences, 2021).
# Legend:
# Conditions in all cases: Compound Concentration (nM):1000
# ERK4 = system: T1, ERK4
# T1 construct: gene MAPK4
# ERK5 = system: T2, ERK5
# T2 construct: gene MAPK7
# ERK8 = system: T3, ERK8
# T3 construct: gene MAPK15
# ERN1 = system: ERN1
# FAK = system: T4, FAK
# T4 construct: gene PTK2
# FER = system: FER
# FES = system: FES
# FGFR1 = system: FGFR1
# FGFR2 = system: FGFR2
# FGFR3(G697C) = system: FGFR3(G697C)
# 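Note: KINOMEscan scanMAX binding as percent activity remaining versus control; lower means stronger binding.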
SMILES,Percent Control (ERK4),Percent Control (ERK5),Percent Control (ERK8),Percent Control (ERN1),Percent Control (FAK),Percent Control (FER),Percent Control (FES),Percent Control (FGFR1),Percent Control (FGFR2),Percent Control (FGFR3(G697C))
COc1cccc(-c2c[nH]c3c(N/N=C/c4ccncc4)ncnc23)c1 [GW814408X],8.3%,100%,2%,100%,100%,100%,100%,100%,100%,100%
COc1ccccc1-c1cc(/C=C2\C(=O)Nc3ncc(Br)cc32)cc(Br)c1O [GW442130X],100%,100%,100%,100%,97%,100%,100%,100%,100%,100%
Cl.O=S1CCN(Cc2ccc(-c3ccc4ncnc(Nc5ccc(OCc6ccccc6)c(F)c5)c4c3)o2)CC1 [GW576924A],100%,100%,100%,100%,100%,100%,100%,100%,100%,100%
CCS(=O)(=O)c1ccc(OC)c(Nc2ncc(-c3cccc(F)c3)o2)c1 [GW621970X],100%,100%,100%,100%,100%,100%,100%,25%,22%,7.2%
Nc1ncnc2occ(-c3ccc(NC(=O)Nc4cc(C(F)(F)F)ccc4F)cc3)c12 [GW770249X],100%,100%,2.4%,88%,9.7%,87%,100%,32%,31%,78%
Cl.O=C(Nc1ccc(Oc2ccc3[nH]c(NC(=O)c4ccco4)nc3c2)cc1)Nc1cc(C(F)(F)F)ccc1F [GW683134A],100%,100%,34%,89%,100%,92%,100%,64%,36%,69%
COc1cc(N2CCN(C(C)C)CC2)ccc1Nc1nc(Nc2ccc(F)cc2C(=O)NC[C@@H](O)CO)c2cc[nH]c2n1 [GSK1392956A],100%,99%,100%,43%,4.5%,43%,58%,100%,97%,98%
Cl.c1ccc(Cc2nc3ccc(Nc4ncnc5ccccc45)cc3[nH]2)cc1 [GR269666A],100%,100%,92%,93%,100%,88%,100%,100%,100%,100%
NS(=O)(=O)c1ccc(Nc2ncc(-c3ccccc3)o2)cc1 [GW572399X],100%,100%,28%,100%,100%,100%,100%,100%,100%,100%
COc1ccc2[nH]c3c4[nH]c5ccc(OC)cc5c4c4c(c3c2c1)C(=O)NC4=O [GW296115X],74%,69%,58%,93%,85%,58%,86%,100%,88%,100%
CCn1c(-c2nonc2N)nc2c(C#CC(C)(C)O)nc(OCCNC)cc21.Cl [GSK949675],100%,100%,100%,100%,100%,100%,100%,100%,100%,100%
COc1cccc(-n2ncc3c(N/N=C/c4ccncc4)ncnc32)c1 [GW784752X],58%,100%,17%,72%,100%,100%,100%,87%,100%,92%
C[C@@H](Oc1cc(-n2cnc3ccc(OC4CCN(C)CC4)cc32)sc1C(N)=O)c1ccccc1Cl [GSK579289A],98%,96%,100%,55%,50%,100%,85%,67%,89%,61%
COC(=O)Nc1nc2ccc(Oc3ccc(NC(=O)Nc4cc(C(F)(F)F)ccc4F)cc3)cc2s1.Cl [GW693917A],95%,100%,8.5%,56%,92%,100%,88%,51%,30%,59%
Cc1cc(O)cc(C)c1/C=C/c1cncc(C(N)=O)c1 [GW435821X],100%,100%,100%,82%,100%,98%,100%,92%,100%,100%
CCc1ccc(Oc2nccc(-c3c(-c4ccc(F)cc4)ncn3C3CCNCC3)n2)cc1 [SB-242719],100%,100%,100%,75%,100%,67%,97%,100%,100%,91%
COc1cc2ncn(-c3cc(O[C@H](C)c4ccccc4Cl)c(C(N)=O)s3)c2cc1OC [GSK237701A],100%,100%,84%,88%,100%,100%,95%,65%,58%,63%
Cl.O=C(Nc1ccc(Oc2ccc3[nH]c(NC(=O)c4ccccc4)nc3c2)cc1)Nc1cc(C(F)(F)F)ccc1F [GW709042A],91%,94%,64%,100%,100%,77%,94%,76%,68%,100%
C/C(Nc1ccc(S(N)(=O)=O)cc1)=C1/C(=O)Nc2ccccc21 [GW335962X],100%,100%,100%,88%,93%,88%,84%,86%,93%,100%
COc1cc(/C=N/Nc2ncnc3[nH]ncc23)ccc1O [GW578748X],72%,100%,93%,53%,100%,100%,100%,81%,100%,88%

SMILES,Percent Control (ERK4),Percent Control (ERK5),Percent Control (ERK8),Percent Control (ERN1),Percent Control (FAK),Percent Control (FER),Percent Control (FES),Percent Control (FGFR1),Percent Control (FGFR2),Percent Control (FGFR3(G697C))
COc1cc2ncnc(Nc3ccc4c(cnn4Cc4ccccc4)c3)c2cc1OC.Cl [GW282449A],100%,100%,100%,96%,100%,100%,100%,100%,100%,100%
CN(C)c1cc2c(Nc3ccc4c(cnn4Cc4ccccc4)c3)ncnc2cn1 [GW282974X],100%,100%,87%,52%,85%,100%,81%,97%,97%,93%
CN(C)CCNC(=O)Nc1ccc(N(C)c2ccnc(Nc3ccc(CS(C)(=O)=O)cc3)n2)cc1.Cl [GW830900A],93%,100%,78%,72%,49%,100%,100%,100%,94%,100%
CC1=C(C(=O)Nc2ccc3[nH]ncc3c2)C(c2ccc(Cl)c(Cl)c2)CC(=O)N1 (stereo not shown) [GSK299115A],100%,100%,90%,80%,100%,97%,96%,90%,73%,94%
COc1ccc(COc2ccc(Cc3cnc(N)nc3N)cc2OC)cc1 [GW632580X],100%,100%,100%,88%,100%,81%,82%,67%,99%,89%
CC(C)COC(=O)c1ccc2c(c1)/C(=C/Nc1ccc(S(N)(=O)=O)cc1)C(=O)N2 [GW416981X],100%,100%,1.8%,100%,100%,100%,100%,100%,100%,100%
O=C1Nc2ccc(C(=O)c3ccco3)cc2C1=Cc1cc(Cl)c(O)c(Cl)c1 [GW406108X],100%,100%,100%,66%,100%,100%,99%,100%,75%,100%
CN1CCN(C(=O)c2ccc(NC(=O)Nc3ccc(N(C)c4ccnc(Nc5ccc(CS(C)(=O)=O)cc5)n4)cc3)cc2)CC1.Cl [GW830263A],100%,100%,25%,25%,36%,46%,67%,100%,99%,100%
COc1ccc2cc(-c3c(-c4ccncc4)nc(-c4ccc(S(C)(=O)=O)cc4C)n3C)ccc2c1 [SB-633825],74%,89%,100%,74%,85%,77%,81%,73%,73%,86%
COc1cc(C=NNc2ncnc3c2cnn3-c2ccccc2)ccc1O [GW513184X],37%,100%,22%,100%,100%,100%,100%,100%,100%,100%
COc1ccc2c(-c3ccnc(Nc4cccc(OC(F)(F)F)c4)n3)cnn2n1 [GW810372X],100%,100%,3.6%,100%,100%,100%,100%,91%,100%,75%
NS(=O)(=O)c1ccc(N/N=C2\C(=O)Nc3ccc(Cl)cc32)cc1 [GW280670X],100%,100%,59%,100%,100%,90%,100%,100%,100%,100%
COc1cc(C)c(N(C)C(=O)CN(C)C)cc1Nc1nc(Nc2cccc(F)c2C(N)=O)c2cc[nH]c2n1 [GSK2219385],92%,100%,95%,100%,100%,91%,97%,100%,82%,88%
CCS(=O)(=O)c1ccc(OC)c(Nc2ncc(-c3cccc(OC)c3)o2)c1 [GW580509X],100%,100%,100%,76%,100%,100%,100%,39%,58%,31%
O=C(Nc1n[nH]c2nc(-c3ccc(O)cc3)c(Br)cc12)C1CC1 [SB-725317],100%,2.4%,27%,93%,100%,100%,100%,100%,100%,100%
CC1=C(C(=O)Nc2ccc3[nH]ncc3c2)C(c2ccc3ccccc3c2)CC(=O)N1 (stereo not shown) [GSK270822A],100%,100%,100%,78%,100%,77%,84%,72%,66%,78%
NS(=O)(=O)c1ccc(N/N=C2\C(=O)Nc3ccc(-c4cnco4)cc32)cc1 [GW276655],100%,98%,23%,89%,68%,91%,86%,85%,100%,78%
NS(=O)(=O)c1ccc(N/N=C2\C(=O)Nc3ccc(C(=O)NCc4ccncc4)cc32)cc1 [GW300657X],100%,39%,4%,57%,86%,100%,100%,91%,80%,100%
Cl.O=C(O[C@H]1CN[C@H](C#Cc2cc3ncnc(Nc4ccc5c(cnn5Cc5ccccc5)c4)c3s2)C1)N1CCOCC1 [GSK200398A],99%,89%,90%,88%,96%,94%,95%,100%,100%,86%
NS(=O)(=O)c1ccc(N/N=C2\C(=O)Nc3ccc(C(=O)NCCc4c[nH]cn4)cc32)cc1 [GW300660X],100%,100%,18%,82%,100%,100%,100%,100%,100%,100%
